Results published in PubChem BioAssay AID1159580 (chemical genetic matrix, 2015).
Among all 5,500 compounds or so, about 2,000 (36%) were called active. Roughly 18% stayed inconclusive and do not appear here. Rule as the data show it: active = normalized growth mostly below about 0.91 (no sharp cut-off); inconclusive = no clear call, values can overlap the other calls; inactive = mostly above about 0.92. Some of the results follow.

Assay: chemical genetic growth profiling, strain panel (AID 1159580);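 also: tested at 20 µM; growth read once vehicle control cultures reached saturation at 30 °C; 1 = growth at the plate median or of vehicle wells; lower values mean less growth of the strain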
Conditions: growth OD

Measured: normalized growth

CC(C)CC(NC(=O)OCC1c2ccccc2-c2ccccc21)C(=O)O (stereo unspecified)
inactive: S. cerevisiae deletion strains, locus YAL013W, strain DEP1, hits give low values 1.01 | S. cerevisiae deletion strains, locus YBR021W, strain FUR4, hits give low values 0.994 | S. cerevisiae deletion strains, locus YBR229C, strain ROT2, hits give low values 0.997 | S. cerevisiae deletion strains, locus YCL029C, strain bik1, hits give low values 1.03 | S. cerevisiae deletion strains, locus YDL035C, strain GPR1, hits give low values 0.998 | S. cerevisiae deletion strains, locus YDL074C, strain BRE1, hits give low values 1 | S. cerevisiae deletion strains, locus YDL101C, strain DUN1, hits give low values 1.02 | S. cerevisiae deletion strains, locus YDL134C, strain PPH21, hits give low values 0.986 | S. cerevisiae deletion strains, locus YDL185W, strain tfp1, hits give low values 0.998 | S. cerevisiae deletion strains, locus YDL192W, strain arf1, hits give low values 1.01 | S. cerevisiae deletion strains, locus YDR101C, strain arx1, hits give low values 1.01 | S. cerevisiae deletion strains, locus YDR150W, strain NUM1, hits give low values 0.995 | S. cerevisiae deletion strains, locus YDR162C, strain NBP2, hits give low values 1.01 | S. cerevisiae deletion strains, locus YDR318W, strain mcm21, hits give low values 1.02 | S. cerevisiae deletion strains, locus YDR388W, hits give low values 1.01 | S. cerevisiae deletion strains, locus YDR502C, strain sam2, hits give low values 1.02 | S. cerevisiae deletion strains, locus YEL061C, strain CIN8, hits give low values 0.997 | S. cerevisiae deletion strains, locus YER110C, hits give low values 1.02 | S. cerevisiae deletion strains, locus YER155C, strain BEM2, hits give low values 1 | S. cerevisiae deletion strains, locus YER167W, strain BCK2, hits give low values 0.995 | S. cerevisiae deletion strains, locus YGL078C, strain dbp3, hits give low values 1 | S. cerevisiae deletion strains, locus YGL086W, strain mad1, hits give low values 0.981 | S. cerevisiae deletion strains, locus YGL248W, strain PDE1, hits give low values 1 | S. cerevisiae deletion strains, locus YGR078C, strain PAC10, hits give low values 1.02 | S. cerevisiae deletion strains, locus YGR135W, strain pre9, hits give low values 1.02 | S. cerevisiae deletion strains, locus YGR229C, strain SMI1, hits give low values 0.982 | S. cerevisiae deletion strains, locus YGR252W, strain gcn5, hits give low values 0.916 | S. cerevisiae deletion strains, locus YHR030C, strain SLT2, hits give low values 1.01 | S. cerevisiae deletion strains, locus YHR079C, strain IRE1 (second series), hits give low values 1.01 | S. cerevisiae deletion strains, locus YHR094C, strain hxt1, hits give low values 0.997 | S. cerevisiae deletion strains, locus YHR129C, strain ARP1, hits give low values 1.01 | S. cerevisiae deletion strains, locus YHR200W, strain rpn10, hits give low values 1.01 | S. cerevisiae deletion strains, locus YIL066C, strain RNR3, hits give low values 1.02 | S. cerevisiae deletion strains, locus YIL073C, strain SPO22, hits give low values 1.03 | S. cerevisiae deletion strains, locus YIL125W, strain kgd1, hits give low values 0.992 | S. cerevisiae deletion strains, locus YIR030C, strain dcg1, hits give low values 1 | S. cerevisiae deletion strains, locus YJL095W, strain BCK1, hits give low values 1.07 | S. cerevisiae deletion strains, locus YJL134W, strain LCB3, hits give low values 1 | S. cerevisiae deletion strains, locus YJL168C, strain set2, hits give low values 1.01 | S. cerevisiae deletion strains, locus YJL187C, strain SWE1 (second series), hits give low values 1.02 | S. cerevisiae deletion strains, locus YJR043C, strain POL32, hits give low values 1.02 | S. cerevisiae deletion strains, locus YJR075W, strain HOC1, hits give low values 0.997 | S. cerevisiae deletion strains, locus YKL009W, strain mrt4, hits give low values 0.969 | S. cerevisiae deletion strains, locus YKL068W, hits give low values 0.997 | S. cerevisiae deletion strains, locus YKL085W, strain MDH1 (second series), hits give low values 1 | S. cerevisiae deletion strains, locus YKL085W, strain MDH1, hits give low values 1 | S. cerevisiae deletion strains, locus YKL190W, strain CNB1, hits give low values 0.985 | S. cerevisiae deletion strains, locus YKR001C, strain vps1, hits give low values 1.06 | S. cerevisiae deletion strains, locus YLR039C, strain RIC1, hits give low values 1.05 | S. cerevisiae deletion strains, locus YLR058C, strain SHM2, hits give low values 0.997 | S. cerevisiae deletion strains, locus YLR102C, strain apc9, hits give low values 1.01 | S. cerevisiae deletion strains, locus YLR262C, strain YPT6, hits give low values 1.11 | S. cerevisiae deletion strains, locus YLR268W, strain sec22, hits give low values 1.06 | S. cerevisiae deletion strains, locus YLR330W, strain CHS5, hits give low values 0.984 | S. cerevisiae deletion strains, locus YLR342W, strain FKS1 (second series), hits give low values 0.985 | S. cerevisiae deletion strains, locus YLR371W, strain rom2, hits give low values 1.01 | S. cerevisiae deletion strains, locus YLR418C, strain cdc73, hits give low values 1 | S. cerevisiae deletion strains, locus YML016C, strain PPZ1, hits give low values 0.995 | S. cerevisiae deletion strains, locus YML032C, strain rad52, hits give low values 1.01 | S. cerevisiae deletion strains, locus YML124C, strain tub3, hits give low values 1 | S. cerevisiae deletion strains, locus YMR078C, strain ctf18, hits give low values 1.01 | S. cerevisiae deletion strains, locus YMR223W, strain ubp8, hits give low values 0.982 | S. cerevisiae deletion strains, locus YMR263W, strain SAP30, hits give low values 1.01 | S. cerevisiae deletion strains, locus YMR307W, strain GAS1, hits give low values 0.985 | S. cerevisiae deletion strains, locus YNL067W, strain RPL9B, hits give low values 1.03 | S. cerevisiae deletion strains, locus YNL128W, strain TEP1, hits give low values 1.02 | S. cerevisiae deletion strains, locus YNL153C, strain GIM3, hits give low values 1.02 | S. cerevisiae deletion strains, locus YNL233W, strain BNI4, hits give low values 1.01 | S. cerevisiae deletion strains, locus YNL250W, strain rad50, hits give low values 0.996 | S. cerevisiae deletion strains, locus YNL271C, strain bni1, hits give low values 1 | S. cerevisiae deletion strains, locus YNL298W, strain CLA4, hits give low values 0.994 | S. cerevisiae deletion strains, locus YNL307C, strain MCK1, hits give low values 1.02 | S. cerevisiae deletion strains, locus YNL322C, strain KRE1, hits give low values 1 | S. cerevisiae deletion strains, locus YNR052C, strain pop2, hits give low values 1.01 | S. cerevisiae deletion strains, locus YOL006C, strain TOP1, hits give low values 1.1 | S. cerevisiae deletion strains, locus YOL012C, strain htz1 1.27 | S. cerevisiae deletion strains, locus YOL147C, strain pex11, hits give low values 1.01 | S. cerevisiae deletion strains, locus YOR061W, strain CKA2, hits give low values 0.991 | S. cerevisiae deletion strains, locus YOR069W, strain VPS5, hits give low values 1 | S. cerevisiae deletion strains, locus YOR136W, strain idh2, hits give low values 0.99 | S. cerevisiae deletion strains, locus YOR144C, strain elg1, hits give low values 1 | S. cerevisiae deletion strains, locus YOR184W, strain ser1, hits give low values 1.05 | S. cerevisiae deletion strains, locus YOR316C, strain cot1, hits give low values 1.01 | S. cerevisiae deletion strains, locus YPL055C, strain LGE1, hits give low values 0.963 | S. cerevisiae deletion strains, locus YPL241C, strain CIN2, hits give low values 0.993 | S. cerevisiae deletion strains, locus YPR119W, strain clb2, hits give low values 1 | S. cerevisiae deletion strains, locus YPR141C, strain kar3, hits give low values 0.999 | S. cerevisiae deletion strains, locus YPR163C, strain tif3, hits give low values 1.02 | S. cerevisiae deletion strains, locus YPR167C, strain met16, hits give low values 1.01 | S. cerevisiae deletion strains, strain wtn01, hits give low values 1.04 | S. cerevisiae strains, strain wild type, hits give low values 1
